# Results reported in PubChem BioAssay AID435003 (Sanford-Burnham Center for Chemical Genomics, 2010).
# Out of some 330,000 compounds screened, about 1,700 (0.52%) were called active. Many of the other results were omitted from the sample, so actives are more common in it than they were. A number with no mark means an inactive call. Cut-off read from the data, not from the text of the source: active = inhibition above about 50%; inactive = the rest.
# Assay: lowers stimulated NF-kB reporter luminescence – cell-based, uHTS, TCR NF-kB activation inhibitor project, primary screen (AID 435003)
# Details: Jurkat, PMA/ionomycin-induced NF-kB luciferase reporter, at 4 µM, active compounds read high
row,Structure (SMILES),inhibition
1,NS(=O)(=O)c1ccc(CCNS(=O)(=O)c2cccc3cccnc23)cc1,-18.6%
2,COc1ccc(CCNC(=O)/C(C#N)=C2\N=C(NC(=O)c3cccs3)c3ccccc32)cc1,-17.6%
3,COc1ccc(Br)cc1S(=O)(=O)N1CCN=C1C,-11.9%
4,O=C1NC(c2cc3c(cc2Cl)OCO3)Oc2ccccc21 (stereo not drawn),-7.28%
5,COc1ccc(Cc2nnc(N/N=C/c3ccccc3O)[nH]c2=O)cc1OC,10.5%
6,Cc1c(C)c2cc3c4c(oc3c(C)c2oc1=O)CCCC4,-27.9%
7,Cc1ccc2nsnc2c1NC(=O)c1ccccc1[N+](=O)[O-],10.9%
8,O=C(CSc1ncnc2c1oc1ccccc12)NC1CCCC1,-16.7%
9,COc1ccc(C(=O)N2CCN(c3ccc(C(C)=O)cc3F)CC2)cc1S(=O)(=O)NC1CC1,-20.9%
10,COc1ccc(C(=O)COC(=O)C(O)c2ccccc2)c(OC)c1 (stereo not drawn),0.0915%
11,Oc1ccccc1CN1CCN(C(c2ccccc2)c2ccccc2)CC1,-10.4%
12,O=C(Nc1cccc(S(=O)(=O)N2CCCC2)c1)c1cncc(Br)c1,1.27%
13,Cc1ccc(NC(=O)Cn2nnc(C(=O)NCc3ccco3)c2N)c(C)c1,-3.15%
14,C=CCOc1cccc(C2NC(=O)c3ccccc3O2)c1 (stereo not drawn),3.44%
15,COc1ccc(N(CC(=O)Nc2cc(OC)cc(OC)c2)S(=O)(=O)c2c(C)n[nH]c2C)cc1,-11.8%
16,COC(=O)Cn1cnc2scc(-c3ccc(C)c(C)c3)c2c1=O,11.8%
17,Cn1nccc1C(=O)NC1CCCc2c1cnn2-c1ccccc1F (stereo not drawn),62.9% (active)
18,C/C(CC(O)(/C=N/O)c1ccccc1)=N\O (stereo not drawn),-6.87%
19,CCNC(=O)c1cccc(NC(=O)C2CC(=O)N(CCc3ccccc3)C2)c1 (stereo not drawn),8.87%
20,COc1ccccc1CCNC(=O)C(=O)NCCC1CCCCN1S(=O)(=O)c1cccs1 (stereo not drawn),11.1%
21,COc1ccccc1NC(=O)c1cc(Cl)nnc1Cl,-0.0528%
22,N/C(=N\c1nc2ccccc2o1)NC(=O)C(Cc1ccccc1)N1C(=O)c2ccccc2C1=O (stereo not drawn),-5.81%
23,Cc1nc2ccccc2nc1N/N=C/c1ccc(O)cc1O,20.4%
24,CCC(C)NC(=O)C1c2ccccc2C(=O)N1Cc1ccccc1 (stereo not drawn),-0.632%

row,Structure (SMILES),inhibition
1,Cc1cccc(N(C)C(=O)c2cc3c(=O)[nH]c4ccc(C)cc4c3s2)c1,65.1% (active)
2,COc1ccc(CC(=O)NCc2nnc(SCC(=O)Nc3nccs3)n2C)cc1,-0.699%
3,Cc1cc(C(=O)COc2ccc(Br)cc2F)c(C)n1C1CC1,-9.16%
4,CC1CN(C2CCN(C(=O)COc3ccccc3)CC2)CC(C)O1 (stereo not drawn),-5.33%
5,COc1ccc(/C=N/NC(=O)C(C)N(c2ccc(OC)cc2)S(C)(=O)=O)cc1 (stereo not drawn),13.9%
6,CC(C)(C)NS(=O)(=O)NC(=O)C1=C(N2CCCC2)COC1=O,-4.98%
7,CCN(CC)CCCNC(=O)c1cc2c(=O)[nH]c3ccc(C)cc3c2s1,-1.96%
8,CC1(C)CN(c2ccc(-c3ccnc4ncnn34)cc2)C1=O,-3.78%
9,Nc1c(C(=O)Nc2ccc3c(c2)OCCO3)nnn1Cc1ccccc1,-98.1%
10,O=C(COCc1cc(-c2ccc3c(c2)OCO3)on1)N1CCN(c2cccc(Cl)c2)CC1,3.84%
11,Cc1ccc(S(=O)(=O)N(C)C2(C)CCS(=O)(=O)C2)cc1 (stereo not drawn),7.55%
12,Cc1cc(=O)[nH]c(Nc2cccc(Br)c2)n1,12.3%
13,CCCC(C(=O)NC1CCCC1)N(C(=O)Cn1nnc(-c2ccc(C)o2)n1)c1cccc(O)c1 (stereo not drawn),7.15%
14,C=CCN(c1ccc(C(N)=O)cc1)S(C)(=O)=O,-12.3%
15,COc1ccccc1NC(=O)C1=C(C)Nc2nc3ccccc3n2C1c1cccs1 (stereo not drawn),58.1% (active)
16,COc1cc(OC)nc(N/N=C(\c2ccccc2)c2ccncc2)n1,-5.67%
17,CSc1n[nH]c(=S)n1N,8.75%
18,COc1cc([C@H](Cc2ccccc2)NC(C)=O)oc(=O)c1,8.38%
19,CC(=O)NCC(=O)NC1CCCc2c1cnn2-c1ccccc1F (stereo not drawn),-8.3%
20,COc1ccc(-n2nnc3c(=O)n(CC(=O)OCc4ccccc4)cnc32)cc1,-2.47%
21,NC1=NC2(CCCCC2)N(c2ccc(F)cc2F)C(N)=N1,2.27%
22,CC(C)(C)c1ccc(Oc2ccc(N)cc2)cc1,84.9% (active)
23,CCCN(CC1CC1)C(=O)COC(=O)c1ccc(C)cc1O,-1.18%
24,C=CCn1c(SCC(=O)NCC2CCCO2)nc2sc(C)c(C)c2c1=O (stereo not drawn),-2.81%

row,Structure (SMILES),inhibition
1,CCOc1ccc(C(=O)Nc2ccc(CN3CCOCC3)cc2)cc1Cl,-22.2%
2,O=[N+]([O-])/C=C1\CCCCCN1,-12.2%
3,COc1ccc(C2=Nn3c(nnc3-c3ccccc3OC)SC2)cc1OC1CCCC1,57.3% (active)
4,CC(=NCc1ccco1)c1c(C(F)(F)F)[nH]n(-c2nc3ccccc3s2)c1=O,-104%
5,Cc1cccc(NS(=O)(=O)c2ccc(-c3cnc(C4CC4)o3)cc2)c1,54.1% (active)
6,Cc1ccc(N2CCN(c3ccc([N+](=O)[O-])cn3)CC2)c(C)c1,50.7% (active)
7,O=C(NCc1ccccc1)C(=O)NCC1OCCN1S(=O)(=O)c1ccc(Br)cc1 (stereo not drawn),13.9%
8,CCOc1ccc(/C=N/NC(N)=S)cc1,-13%
9,COc1cc(N=Cc2c(O)[nH]c3ccccc23)cc(OC)c1OC,76.1% (active)
10,O=C(Nc1ccc(Cl)cc1)C1c2cccc[n+]2CC(=O)N1Cc1ccc2c(c1)OCO2 (stereo not drawn),-3.1%
11,O=C(CN1C(=O)c2ccccc2S1(=O)=O)NC1CCCCC1,-1.51%
12,COc1ccccc1-c1nnc2n1N=C(c1ccc(OC(F)F)c(OCC3CC3)c1)CS2,21.8%
13,Cc1ccc(O)c(NC(=O)c2cc(-c3ccco3)on2)c1,96.2% (active)
14,Cc1cc(=O)oc2cc(OCC3CC(c4ccccc4Cl)=NO3)ccc12 (stereo not drawn),80.2% (active)
15,COc1ccc2[nH]c(C(=O)N/N=C/c3cc(OC)c(OC)c(OC)c3)cc2c1,17.7%
16,COc1ccc(C(C)=O)cc1CSc1nc2nc(C)cc(C)n2n1,5.26%
17,CCOC(=O)C1=C(C)Nc2nc3ccccc3n2C1c1cccs1 (stereo not drawn),7.93%
18,COc1ccc(NC(=O)N(C)C[C@H]2Oc3ccc(NC(=O)C4CC4)cc3C(=O)N([C@H](C)CO)C[C@@H]2C)cc1,-11.5%
19,CCc1sc(C(=O)N2CCN(CC(=O)Nc3cccc(F)c3)CC2)cc1C,-11.7%
20,COc1ccc(N2CC(NS(=O)(=O)c3ccc4ccccc4c3)CC2=O)cc1 (stereo not drawn),4%
21,O=C(Nc1cccc(S(=O)(=O)N2CCCCC2)c1)c1cncc(Br)c1,-9.4%
22,CCOc1ccc(N/C=C/C(=O)c2cc(OC)c(OC)c(OC)c2)cc1,44.3%
23,COc1ccc(Nc2ncnc3ccc(Br)cc23)c(OC)c1,59.8% (active)
24,Cc1cc(=O)oc2cc(OCCC[n+]3ccccc3)ccc12,3.92%

row,Structure (SMILES),inhibition
1,COC(=O)c1ccc(C2CC(=O)Nc3cc(OC)c(OC)cc32)cc1 (stereo not drawn),8.26%
2,Nc1c(-c2ccc(F)cc2)cnn1C1CCS(=O)(=O)C1 (stereo not drawn),-7.3%
3,N#Cc1ccc(-c2ccc(Cl)cc2)nc1Oc1ccc(F)cc1,-19.4%
4,COC(c1ccccc1)c1nnc(CCC(=O)N2CCN(CCOc3ccccc3)CC2)o1 (stereo not drawn),14.1%
5,COc1ccccc1NC1=NC(c2ccc(Cl)cc2)N=C(N)N1 (stereo not drawn),60.9% (active)
6,Cc1ccc2nc(-c3ccncc3)cc(C(=O)Nc3ccc(OC(F)F)cc3)c2c1,53.6% (active)
7,O=C(CN1C(=O)c2ccccc2S1(=O)=O)N1CCc2ccccc21,72.7% (active)
8,COC(=O)C1=NNC2(c3ccc(C)cc3)C(=O)N(c3cccc(C)c3C)C(=O)C12 (stereo not drawn),-13.7%
9,O=C(CSc1nnc2c(n1)[nH]c1ccccc12)NC1CCCCC1,21.2%
10,COc1ccccc1N1CCN(C(=O)c2c(-c3c(Cl)cccc3Cl)noc2C)CC1,-3.34%
11,Cn1ccc(=Nc2ccc(NC(=O)c3ccc(N=c4ccn(C)c5ccc([N+](=O)[O-])cc45)cc3)cc2)cc1,51.3% (active)
12,CC(C)Oc1ccc(/C=N/NC(=O)c2nnn(-c3nonc3N)c2CN(C)C2CCCCC2)cc1,-10.3%
13,COc1ccc(CNS(=O)(=O)c2cc(-c3cc(C)no3)ccc2C(C)C)cc1,50.9% (active)
14,Cc1c(NC(=O)Nc2ccccc2Cl)sc(=S)n1C,10.9%
15,COc1ccccc1C(=O)Nc1ccc(OCc2nnc3c4ccccc4c(C)nn23)cc1,15.2%
16,CCN1/C(=C\c2ccc3ccccc3[n+]2CC)Sc2cc(C)ccc21,90.1% (active)
17,CC1Cc2cc(/C(O)=C3\C(=O)C(=O)N(Cc4cccnc4)C3c3ccccc3F)ccc2O1 (stereo not drawn),-14.7%
18,Cc1ccc2c(c1)N(CC(=O)NCCCN1CCCCC1)C(=O)c1cccnc1O2,-8.41%
19,Cc1c(NS(=O)(=O)c2cc(C(=O)NCCc3ccc(F)cc3)cc(Cl)c2Cl)c(=O)n(-c2ccccc2)n1C,13.5%
20,CCC(C)c1ccc(NC(=S)NCc2ccccn2)cc1 (stereo not drawn),-14.5%
21,O=c1[nH]snc1-c1c(Cl)cccc1Cl,11.2%
